Source: PubChem BioAssay
This is one part of a sample in which hits are shown more often than they occur.
VCAM1 pot = TNF alpha stimulated VCAM1 expression potentiation | HUVEC TNFa-stimulated VCAM-1 immunofluorescence, high-content imaging; scaled per plate to unstimulated/TNFa-only wells | activation, % at 2 µM | 93,000 compounds, 0.19% hits | AID 808;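 active = activation above the screen mean plus 3 SD, with well images confirming the hit on visual review, cut at about 28% in these data, passing the limit was not always enough; inconclusive = activation above that limit but images do not confirm it; inactive = activation not above that limit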;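 also: signal is the number of cytoplasmic VCAM-1 stained grains per positive cell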
VCAM1 pot confirm = potentiators of TNFa-induced VCAM1 expression, confirmation, imaging, HUVEC, triplicate retest. HUVEC TNFa-stimulated VCAM-1 immunofluorescence imaging. 230 tested, under 10 active. activation, % at 2 µM. AID 1034. shares compounds with VCAM1 pot;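 active = activation above 30% in triplicate retests at 2 µM, then confirmed by visual review of the well images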;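 also: scaled per plate between unstimulated and TNFa-stimulated DMSO control wells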
An asterisk follows results filed as active; ? = inconclusive.

SMILES	VCAM1 pot	others
Cn1c(=O)c2c(-c3ccccc3F)c3c(nc2n(C)c1=O)-c1ccccc1C3O (stereo unspecified)	6
O=S(=O)(c1ccc2c(c1)nc(COc1ccc(Cl)cc1)n2CC1CCCO1)N1CCOCC1 (stereo unspecified)	-5
O=C(COc1ccc(S(=O)(=O)N2CCCCC2)cc1)NC1CCCCC1	-4
NC(=O)c1c(NC(=O)Cc2cccs2)sc2c1CCC2	-92
N/C(=N\OC(=O)c1ccc(Br)cc1)c1ccccc1	58*	VCAM1 pot confirm=-15
O=C(NCCCNC(=O)c1ccco1)c1ccco1	-6
O=C(CSc1nnnn1-c1ccccc1Cl)Nc1ccc2c(c1)OCCO2	-2
Cc1cc(SCC(N)=O)nc(SCC(=O)c2ccccc2)n1	-2
CCCCNC(=O)CN(c1cccc(Br)c1)S(C)(=O)=O	31
COc1cccc(CNC(=O)C2CCCN(c3nn4c(=O)cc(C)nc4s3)C2)c1OC (stereo unspecified)	2
Cc1ccc(NC(=O)COC(=O)c2ccn(C)n2)cc1	?	VCAM1 pot confirm=-18
CCOC(=O)c1ccc(NC(=O)Cn2nnc(-c3ccccc3)n2)cc1	-88
O=C(Nc1ccc2nsnc2c1)c1ccc2c(c1)OCO2	-30
COc1ccc(Br)cc1-c1noc(-c2ccccc2)n1	2
Cc1ccc(-c2nc(C#N)c(NCCN3CCCCC3)o2)cc1	44*	VCAM1 pot confirm=-17
CCc1cccc(OCCCCN(CC)CC)c1	10
Cc1ccc(N2CN=c3s/c(=C\c4cccnc4)c(=O)n3C2)cc1	98*	VCAM1 pot confirm=1
N#Cc1c(NC(=O)CCC(=O)O)sc2c1CCCC2	?	VCAM1 pot confirm=-13
Cc1ccc(N(CC(=O)NCc2ccc3c(c2)OCO3)S(C)(=O)=O)cc1	8
O=C(COC(=O)CCS(=O)(=O)c1ccc(Cl)cc1)NC1CCCCC1	54*	VCAM1 pot confirm=-14
CCOC(=O)c1ccc(NC(=O)COc2cc(=O)n(CC)c3ccccc23)cc1	0
c1ccc(-c2nnc(CSc3nncs3)o2)cc1	-93
COC(=O)C1=C(C)N(c2ccc(F)cc2)C(=O)C1	-7
COc1ccc(S(=O)(=O)N(C)CC(=O)N2CCN(c3ccc(F)cc3)CC2)cc1OC	4
c1ccc(COc2ccc(OCCCCN3CCCCC3)cc2)cc1	38*	VCAM1 pot confirm=-13
SMILES	VCAM1 pot	others
CSc1nc(C)cc(OCC#N)n1	10
CC(=O)c1ccc(NS(=O)(=O)c2ccc(CC(C)C)cc2)cc1	8
COCCn1c(C23CC4CC(CC(C4)C2)C3)n[nH]c1=S	-27
COc1ccc(C(=O)NC(C)c2nnc(SCC(=O)Nc3nc4ccccc4s3)n2C)cc1 (stereo unspecified)	-32
O=C1Nc2ccccc2C(=O)C1(Cl)Cc1ccccc1 (stereo unspecified)	-7
COCCn1c(=S)[nH]c2ncccc2c1=O	?	VCAM1 pot confirm=-14
Cc1cc(C)c(C#N)c(=N)o1	3
COC(=O)C(C)Sc1nc(-c2ccc(OC)cc2)nc2c1c(=O)n(C)c(=O)n2C (stereo unspecified)	32
O=C(C1CCCN(S(=O)(=O)Cc2ccccc2)C1)N1CCCCC1 (stereo unspecified)	10
OC(CN1C2=NCCN2c2ccccc21)c1ccc2c(c1)OCO2 (stereo unspecified)	-6
COc1ccc(Cc2nn3c(-c4ccccc4Br)nnc3s2)cc1	7
O=C(c1cnn2c1NC(c1ccco1)CC2C(F)(F)F)N1CCN(c2cccc(Cl)c2)CC1 (stereo unspecified)	-5
Cn1nc(C(=O)NCC2CCCO2)c2ccccc2c1=O (stereo unspecified)	-95
O=C(/C=C/NNC(=O)c1ccccc1)c1ccc(Br)cc1	-8
COc1cccc(NC(=O)CSc2nc(N)cc(N)n2)c1	23
OCc1csc(=Nc2ccccc2)n1-c1ccccc1	-4
CCOC(=O)CC(=O)CSc1ccc2nnc(-c3ccc(F)cc3)n2n1	-1
COc1ccc(-c2c3c(nc4sc5c(Cl)nc(C)nc5c24)CCC3)cc1	2
O=C(CSc1cccc2cccnc12)OCC(=O)c1ccccc1	-9
O=CN(Cc1ccco1)C1(C(=O)NC2CCCCC2)CCCCC1	37*	VCAM1 pot confirm=-4
Cc1ccc2oc(-c3cccc(NC(=O)c4cc(-n5cnnc5)ccc4Cl)c3)nc2c1	0
CC(=O)Nc1ccc(S(=O)(=O)NC(CC(=O)NC2CCCCC2C)C(C)C)cc1 (stereo unspecified)	31*	VCAM1 pot confirm=-14
Cc1cc(C)c(OCC(=O)Nc2cccc(O)c2)cc1C	26
Cc1cccc(C2Nc3ccccc3C(=O)N2c2ccc(F)cc2)n1 (stereo unspecified)	7
C=CCNc1ncnc2c1[nH]c1ccc(Cl)cc12	-6
SMILES	VCAM1 pot	others
CNc1nc(SCc2ccccc2)nc(N2CCOCC2)n1	-9
CN1CCN(c2ccccc2NC(=O)c2ccc(OCc3ccccc3)cc2)CC1	7
CCOc1ccc(C(=O)C2CCN(CC(=O)Nc3ccccc3N3CCOCC3)CC2)cc1	-31
CCCCCC(=O)N1CCN(CCN=CC2=C(O)CC(c3cccs3)CC2=O)CC1 (stereo unspecified)	-16
FC(F)(F)c1cc(-c2ccc3c(c2)OCO3)nc(NCc2ccco2)n1	-78
Cc1nn(Cc2ccc([N+](=O)[O-])cc2)c(=O)n1-c1cccc(F)c1	-9
N#CC(C#N)=CC1=C2OC(c3ccccc3)=CC(c3ccccc3)=C2CCC1	-8
CCOc1cc(N2CCOCC2)c(OCC)cc1NC(=O)CC12CC3CC(CC(C3)C1)C2	3
COc1ccc(C)cc1NS(=O)(=O)c1ccc(NS(=O)(=O)c2ccc(NC(C)=O)cc2)cc1	2
CC1=CC(C)(C)N2C(=O)C3(C(C#N)=C(N)Oc4cc(C)oc(=O)c43)c3cccc1c32 (stereo unspecified)	14
CN(C(=O)CSc1nc(N)nn1-c1ccccc1)c1ccccc1	-7
Cc1cccc(/C(N)=N/OC(=O)c2ccco2)c1	2
CCCCCn1c(CCC(=O)Oc2ccccc2OC)nc2c1c(=O)[nH]c(=O)n2CCCC	2
CC(C(=O)NCC1CCCO1)N(C(=O)c1snc(C(N)=O)c1N)c1ccccc1 (stereo unspecified)	40*	VCAM1 pot confirm=-14
COc1ccc(S(=O)(=O)N2CCN(Cc3cccc(Cl)c3)CC2)cc1	?	VCAM1 pot confirm=-17
CCOC(=O)CC(=O)CSc1nc2c(C)c(C)ccc2cc1C	51*	VCAM1 pot confirm=-10
O=C(c1ccccc1-c1nc(-c2ccc(Cl)cc2)no1)N1CCCC1	5
CCCOC(=O)CSC1=C(C#N)C(c2ccccc2OC)C(C#N)C(=O)N1 (stereo unspecified)	-92
S=C(NN=C1CCCCCC1)Nc1ccc(Cl)cc1	35*	VCAM1 pot confirm=-25
CCOc1ccc(Br)cc1S(=O)(=O)Nc1ccccc1N1CCOCC1	92*	VCAM1 pot confirm=-16
CCOC(=O)c1cc(-c2ccc(OC)cc2F)nc2c1c(C)nn2CCC#N	34*	VCAM1 pot confirm=-15
COc1ccc2oc(=O)c(C(=O)NCc3cccnc3)cc2c1	15
CCC(=O)Nc1sc2c(c1C(N)=O)CCC2	114*	VCAM1 pot confirm=-8
CCOC(=O)c1ccc(-n2c(=S)sc3c(=O)[nH]c(C)nc32)cc1	-87
CCC(C)[C@@H](NC(=O)OC(C)(C)C)c1nnc(S(=O)(=O)Cc2cccc(C)c2)o1 (stereo partly specified)	-42
O=C(Nc1ccc(-c2nc3ccccc3o2)cc1)c1ccc2c(c1)OCO2	?	VCAM1 pot confirm=-16
COc1ccc([C@H]2[C@@H](C#N)[C@H](C#N)N3CCCN23)cc1	35
